Data from PubChem BioAssay AID1851 (National Center for Advancing Translational Sciences (NCATS), 2009).
Values joined by “and” are separate entries in the source; they are usually repeats but may differ in a detail not shown here. Identical values can stand only once. Out of some 16,000 compounds screened, about 5,700 (36%) were called active. Not shown: some 24% with an inconclusive outcome. Calls come from the whole dose curve; as a rule, active = well fitted curve in the direction sought with a large enough effect; inconclusive = small, poorly fitted or top-dose-only effect, or effect the other way; inactive = no such curve, though single readings can be large or run the other way. Some of the results follow.

Each compound was assayed against Cytochrome P450 1A2 (Homo sapiens) (UniProt P05177) (assay: Cytochrome panel assay with activity outcomes). Details: recombinant CYP, pro-luciferin dealkylation, luminescence, p450-cyp1a2; series mostly up to 57.1 µM.
Cytochrome P450 1A2 (Homo sapiens), sequence (P05177 whole entry, looked up): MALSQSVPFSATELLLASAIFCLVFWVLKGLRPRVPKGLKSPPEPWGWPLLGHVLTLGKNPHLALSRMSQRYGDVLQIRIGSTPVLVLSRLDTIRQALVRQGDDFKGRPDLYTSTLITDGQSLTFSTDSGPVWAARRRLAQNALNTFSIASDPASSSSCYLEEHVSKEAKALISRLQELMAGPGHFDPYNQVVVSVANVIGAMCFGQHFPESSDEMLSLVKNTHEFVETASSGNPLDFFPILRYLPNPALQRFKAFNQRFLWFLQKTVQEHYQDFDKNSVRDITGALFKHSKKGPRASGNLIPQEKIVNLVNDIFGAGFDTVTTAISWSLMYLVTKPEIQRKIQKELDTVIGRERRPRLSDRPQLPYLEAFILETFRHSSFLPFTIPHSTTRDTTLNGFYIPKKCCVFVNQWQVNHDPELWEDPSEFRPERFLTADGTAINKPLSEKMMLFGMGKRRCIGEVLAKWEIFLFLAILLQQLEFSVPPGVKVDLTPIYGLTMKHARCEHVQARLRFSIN
% is set by controls: 0 for no effect and ±100 for the full control effect.

Compound | AC50 | activity, negative = inhibition
C[N+](C)(C)CCCSc1nc2ccccc2[nH]1 |  | -15.1% [at 11.4 µM] (inactive)
FC(F)(F)c1ccccc1-c1ccc2ncnc(NC3CC3)c2c1 | 316 nM (active) | 
COc1cccc(C2=NOC(C(=O)NCCN3CCOCC3)C2)c1 (stereo not drawn) | inactive | 
CCS(=O)(=O)Nc1ccc(C2=NN(C(=O)c3ccco3)C(c3ccc(C)cc3)C2)cc1 (stereo not drawn) | inactive | 
CCC[C@H](Sc1nc(N)nc2nc[nH]c12)C(=O)O |  | -9.79% [at 11.4 µM] (inactive)
O=c1c(-c2cc(F)cc(F)c2)nc2cnc(Oc3ccccc3)nc2n1C1CC1 | 2510 nM (active) | 
COc1ccccc1CN1CC[C@@]2(CCCN(S(C)(=O)=O)C2)C1 | inactive | 
Nc1cc2c(nc3c4ccccc4c(N)cc3[n+]2-c2cccc3ccccc23)c2ccccc12 (tested in a mixture with another compound) | 1260 nM (active) | 
Cn1nc(C(=O)NC2CCCCC2)c2ccccc2c1=O | 12600 nM (active) | 
Cc1cc(NCCO)c2ccccc2n1 | inactive | 
Nc1ccc(Nc2ccccc2)cc1 | 12600 nM (active) | 
COc1ccc2nc(NC(=O)CSc3nnc(C)s3)sc2c1 | 2820 nM (active) | 
Cc1ccc(S(=O)(=O)N[C@H]2COC(=O)C/C=C\[C@@H](C)[C@H](NS(=O)(=O)c3ccc(C)cc3)COC(=O)C/C=C\[C@H]2C)cc1 |  | -0.94% [at 11.4 µM] (inactive)
CCOc1cc(/C=C2/SC(=O)N(CC(=O)N3CCc4ccccc4C3)C2=O)ccc1OCC(=O)O | inactive | 
COc1ncc2nc(-c3ccc(Cl)cc3)c(=O)n(C[C@H]3CCCO3)c2n1 | 501 nM (active) | 
CCOc1ccccc1OCCOc1ccc(F)cc1 | 2820 nM (active) | 
CCCn1nc(C(=O)NCC(C)(C)N2CCOCC2)c2ccccc2c1=O | inactive | 
Cn1c(=O)c2c(n(Cc3ccccc3)c1=O)NC(=O)C2CC(=O)NCc1cccc(Cl)c1 (stereo not drawn) | inactive | 
CO/N=C(\C)CCN1CCCCc2nc(C)c(C)cc21 |  | -3.72% [at 11.4 µM] (inactive)
COC(=O)NCC(c1cccnc1)N1CCN(c2ccccc2OC)CC1 (stereo not drawn) | inactive | 
Nc1ccc(S(=O)(=O)Nc2ccccn2)cc1 | inactive | 
Cc1ccc(/C=C2\OC(=O)c3ccccc32)cc1 | 794 nM (active) | 
CCO/C(C)=N/n1c2nc3ccccc3nc2c2c(=O)n(CC(C)C)c(C)nc21 | inactive | 
CCCC(=O)NNC(=O)CCC(=O)NCc1ccccc1 | inactive | 
O=[N+]([O-])c1ccccc1/C=N/n1c(COc2ccccc2)n[nH]c1=S | 2510 nM (active) | 

Compound | AC50 | activity, negative = inhibition
Cc1ccc(-c2cc(C(=O)NN=C3CCCC3)c3ccccc3n2)cc1 | 15800 nM (active) | 
COC(=O)Cn1cnc(=O)c(C#N)c1/C=C/N(C)C | inactive | 
Cc1cccc(NC(=O)CSc2nc3ccccc3c3nc(CCc4c(C)n[nH]c4C)nn23)c1 | inactive | 
c1ccc(Nc2nc(-c3ccoc3)nc3ccccc23)cc1 | 200 nM (active) | 
COc1cccc(-c2nc(NCc3cnc(C)cn3)c3ccccc3n2)c1 | 398 nM (active) | 
Cn1ncc([N+](=O)[O-])c1C(=O)N1CCOCC1 | inactive | 
Cc1ccc2nc(SCc3nc4c(cnn4-c4ccccc4)c(=O)[nH]3)[nH]c2c1 | 12600 nM (active) | 
C[C@@H](C(=O)O)[C@H]1C[C@]1(C)[C@H](NC(=O)OCc1ccccc1)c1ccccc1 | inactive | 
C=CCn1c(SCc2ccc3c(c2)OCO3)nc2scc(-c3ccco3)c2c1=O | 2510 nM (active) | 
C=CCNC(=O)c1cccn1-c1ccsc1C(=O)OC | inactive | 
Cc1nc(SCC(=O)c2ccc(Cl)s2)c2oc3ccccc3c2n1 | 141 nM (active) | 
Cc1ccc(NC(=O)CC2CS(=O)(=O)CC2CC(=O)Nc2ccc(C)c(C)c2)cc1C (stereo not drawn) | inactive | 
COc1ccc(NC(=O)N2CCCC3(CCN(C(=O)c4cnccn4)CC3)C2)cc1 | inactive | 
CCCCCCCCCCC/C=C\C(C)(C)/C=C\CCCC(=O)O | 39800 nM (active) | 
COc1ccc([C@@H](Nc2ccccn2)c2cc(C(C)(C)C)cc(C(C)(C)C)c2O)cc1 |  | 1.22% [at 2.29 µM] (inactive)
OC[C@@H]1NC[C@@H](O)[C@H]1O | inactive | 
CCCCc1n[nH]c2c1/C(=N/O)CC(c1ccccc1)C2 (stereo not drawn) | 398 nM (active) | 
Nc1ccc(S(=O)(=O)Nc2nccs2)cc1 |  | -1.59% [at 25.6 µM] (inactive)
CC(C)/C(=N/[N+](C)(C)C)c1ccccc1 |  | -16.2% [at 2.29 µM] (inactive)
O=C1[C@H]2[C@H]3[C@H](O)[C@H](O)C/C(=N/OC[C@@H](O)COCc4ccco4)[C@@H]3CC[C@@H]2C(=O)N1Cc1ccc2c(c1)OCO2 |  | -3.61% [at 11.4 µM] (inactive)
O=C(CCN1CCCCC1)N1CCc2c([nH]c3ccccc23)[C@H]1c1cccnc1 |  | -19.7% [at 2.29 µM] (inactive)
O=C(Cc1ccccc1)NC(=S)Nc1cc(C(F)(F)F)ccc1Cl | 2000 nM (active) | 
O=C(Nc1ccc(Cl)cc1)OCc1cc(-c2ccccc2)on1 | 2240 nM (active) | 
COC(=O)c1ccc(-n2cncn2)c(F)c1 | 708 nM (active) | 
C/C(=C\C(=O)c1ccc(Cl)cc1)NCc1ccc2c(c1)OCO2 | 1000 nM (active) | 

Compound | AC50 | activity, negative = inhibition
CCc1ccc(CSc2nccn2-c2ccccc2)cc1 | 1260 nM (active) | 
N#CCSc1nc2cc(C(=O)N3CCCC3)ccc2c(=O)n1Cc1ccccc1 | 15800 nM (active) | 
COc1nc(Oc2ccc(/C=N/O)cc2)nc(N(C)C)n1 | 447 nM (active) | 
O=C(COc1cccc2ccccc12)NNC(=O)c1cccs1 | 8910 nM (active) | 
O=C1CCC(c2ccccc2)(c2ccccc2)CC1 |  | -13.3% [at 11.4 µM] (inactive)
N#CCCn1c(=O)cnc2cnc(N3CCOCC3)nc21 | 10000 nM (active) | 
CC(C)NC[C@H](O)c1cc(O)cc(O)c1 | inactive | 
C/C(=N\N1CCN(C2c3ccccc3-c3ccccc32)CC1)c1cccnc1 | 12600 nM (active) | 
CC(C)NC(=O)N1CC[C@@]2(CCCN(C(=O)c3cccc(F)c3)C2)C1 | inactive | 
N#C/C(=C\c1ccc(O)c(O)c1)C(=O)NCCc1ccccc1 | 10000 nM (active) | 
CCN1CCCC1CNC(=O)C1c2cc(OC)c(OC)cc2C(=O)N(C)C1c1cccnc1 (stereo not drawn) | inactive | 
C=CC[C@H](N)C(=O)O | inactive | 
O=C(Nc1nnc(C2CC2)s1)c1ccc(S(=O)(=O)c2ccccc2)cc1 | inactive | 
CN(C)CCC=C1c2ccccc2C=Cc2ccccc21 | inactive | 
COc1ccccc1OCC(=O)N/N=C1/SCC(=O)N1Cc1ccccc1 | 5010 nM (active) | 
C#CCCCO/N=C1/C[C@@H](O)[C@@H](O)[C@@H]2[C@@H]3C(=O)N(C[C@@H]4CCCO4)C(=O)[C@H]3CC[C@@H]12 |  | 1.69% [at 11.4 µM] (inactive)
O=C(O)CCC(=O)N1CCOc2ccc(Cl)cc21 | inactive | 
CN(Cc1ccco1)c1ncnc2ccc(-c3ccccc3Cl)cc12 | 2000 nM (active) | 
CC(C)C[C@H]1C(=O)N2CCC[C@@H]2[C@]2(O)O[C@](NC(=O)[C@@H]3C=C4c5cccc6[nH]c(Br)c(c56)C[C@H]4N(C)C3)(C(C)C)C(=O)N12 | inactive | 
COCc1cc(=O)[nH]c2cc(NC(=O)C(F)(F)F)c(C)cc12 | 11200 nM (active) | 
COc1cccc(-c2ccc3ncnc(N(C)C)c3c2)c1 | 794 nM (active) | 
CSc1nc(Oc2ccc(F)cc2)c2ccccc2n1 | 794 nM (active) | 
CCOC(=O)c1cnc(-c2ccccc2)nc1Oc1ccc(Cl)cc1 | 200 nM (active) | 
CC(N)=NCc1cccc(CN)c1 | inactive | 
Cc1cccc(Oc2coc3cc(OC(=O)c4cc5ccccc5oc4=O)ccc3c2=O)c1 | inactive | 

Compound | AC50 | activity, negative = inhibition
Cc1cccc(C)c1OCC(O)CNC(C)(C)C (stereo not drawn) | inactive | 
C[C@@]1(C(NC(=O)Cc2ccccc2)c2ccc(-c3ccccc3)cc2)C[C@H]1C1CCCCC1 (stereo partly drawn) | inactive | 
COc1ccccc1C(c1nnnn1C(C)(C)C)N1CCCc2ccccc21 (stereo not drawn) | inactive | 
C/C(CCN1CCc2nc(-c3ccccc3)c(-c3ccccc3)cc2C1)=N\O[C@@H](C)c1cn([C@H](CO)Cc2ccccc2)nn1 |  | 1.6% [at 11.4 µM] (inactive) and -0.819% [at 11.4 µM] (inactive)
CCOC(=O)c1cnc(-c2ccccc2)nc1Oc1ccccc1 | 631 nM (active) | 
O=C(N=NC(=O)c1ccc2c(O)n(C3CCCCC3)c(O)c2c1)c1cccnc1 | inactive | 
CN1Cc2c(C(=O)OC(C)(C)C)ncn2-c2ccsc2C1=O | 15800 nM (active) | 
Cc1cccc[n+]1CC(=O)Nc1ccc([N+](=O)[O-])cc1Cl | inactive | 
O=C(O)C1CCCCC1C(=O)Nc1cc(Cl)ccc1Cl (stereo not drawn) | inactive | 
C/C(=N\OC(=O)c1ccccc1)c1cc(-c2ccc(Cl)cc2)no1 | 2820 nM (active) | 
COc1ccc(N2CCC(CNC(=O)Nc3ccc(OC)cc3OC)C2)cc1 (stereo not drawn) | 12600 nM (active) | 
O=C1c2ccccc2NC(c2ccc(Cl)cc2Cl)N1O (stereo not drawn) | 6310 nM (active) | 
Cc1ccc(/C=C/C(=O)c2nc3ccccc3[nH]2)cc1 | 1780 nM (active) | 
COc1ccc(C[C@@H]2C(=O)N[C@H](C)C(=O)N(C)[C@@H]3Cc4ccc(cc4)Oc4cc(ccc4O)C[C@H](C(=O)N[C@@H](C)C(=O)N[C@H](C)C(=O)N2C)N(C)C3=O)cc1 |  | -16.4% [at 11.4 µM] (inactive)
O=C(NCCCN1CCOCC1)c1cc2c(s1)CSC2 | inactive | 
COc1ccc(S(=O)(=O)Nc2ccc(F)cc2)c(C)c1C | 14100 nM (active) | 
CCS(=O)(=O)c1ccc2oc(Nc3cc(C)cc(C)c3)nc2c1 | 5010 nM (active) | 
COCCCNC(=O)C1CC(=O)N(CCc2ccc(OC)c(OC)c2)C1 (stereo not drawn) | inactive | 
C=CCNc1oc(/C=C/c2ccccc2)nc1C#N | 3550 nM (active) | 
CON/C=C(\C=Nc1ccccc1)c1ncc(C(F)(F)F)cc1Cl | 2240 nM (active) | 
COc1cc(C(=O)Nc2cc(C(F)(F)F)ccc2Cl)cc(OC)c1OC | 5010 nM (active) | 
CCCCn1nnnc1SCC(=O)c1cc(Cl)ccc1OC | 4470 nM (active) | 
O=C1SC(c2ccccc2)=C/C1=C\N1CCCCC1 | 1000 nM (active) | 
